Screening data (PubChem BioAssay)
In the library only some 3.5% were active in any assay of this set; here they are far more common.
GPR151 ag: activators of human GPR151 | Q8TDV0 | PathHunter beta-arrestin GPR151 cells, luminescence | activation, % at 11.2 µM | 1% of 650,000 active; in the data active = activation above about 4.9%;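 also: 0% = median of compound wells and 100% = cells with positive control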
FBW7 activator: activators of human E3 ligase FBW7; AlphaScreen FBW7–phospho-cyclin E peptide binding, activator screen; normalized activity (activation), % at 26.1 µM; Q969H0; 0.13% of 650,000 active; AID 1259310; in the data active = normalized activity above about 1.9%;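 also: purified mutant Fbw7 with reduced substrate affinity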
Target sequence (Q969H0 whole entry, looked up): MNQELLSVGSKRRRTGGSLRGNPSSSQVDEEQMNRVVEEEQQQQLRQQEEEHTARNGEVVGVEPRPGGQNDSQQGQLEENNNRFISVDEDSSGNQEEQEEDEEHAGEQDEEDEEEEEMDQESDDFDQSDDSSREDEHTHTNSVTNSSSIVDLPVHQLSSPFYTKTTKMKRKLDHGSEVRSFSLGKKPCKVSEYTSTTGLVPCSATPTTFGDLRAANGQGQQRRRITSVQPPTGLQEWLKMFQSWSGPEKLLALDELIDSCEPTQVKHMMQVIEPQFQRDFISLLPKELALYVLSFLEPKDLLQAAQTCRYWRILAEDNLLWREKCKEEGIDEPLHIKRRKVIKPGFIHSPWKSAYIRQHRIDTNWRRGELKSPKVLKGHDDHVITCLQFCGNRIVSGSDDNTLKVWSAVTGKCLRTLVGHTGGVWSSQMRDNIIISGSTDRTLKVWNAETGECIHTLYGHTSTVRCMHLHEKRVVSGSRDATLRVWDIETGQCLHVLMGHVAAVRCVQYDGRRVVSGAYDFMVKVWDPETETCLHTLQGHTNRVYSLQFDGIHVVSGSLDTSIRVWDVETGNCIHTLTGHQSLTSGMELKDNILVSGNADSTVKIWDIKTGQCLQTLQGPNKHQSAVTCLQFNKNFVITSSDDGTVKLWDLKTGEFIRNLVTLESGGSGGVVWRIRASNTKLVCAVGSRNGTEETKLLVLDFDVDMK
TEAD-YAP inh: TEAD-YAP interaction inhibition | HEK-TIYL cells, TEAD-Gal4/YAP UAS-luciferase luminescence | inhibition, % at 9.12 µM | 1.4% of 640,000 active | AID 1259422; in the data active = inhibition above about 32%;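 also: 0% = median of test compound wells and 100% = reference inhibitor wells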
MITF primary: human MITF inhibition, primary screen. 0.91% of 650,000 active. O75030. AlphaScreen MITF homodimerization, bead proximity signal. AID 1259374. inhibition, % at 2.6 µM; in the data active = inhibition above about 50%;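 also: 0% = vehicle wells with protein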
GPR151 confirm: human GPR151 activation, confirmation screen; shares compounds with GPR151 ag; GPR151 PathHunter beta-arrestin cells, luminescence, 90 min; % of EA-reagent control over plate median; activation, % at 11.2 µM; 6,700 tested, under 10 active; AID 1508609;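 active = mean percent activation across replicates above the confirmation screen cutoff of 4.91%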
GPR119 counter: activates human GPR119 in a GPR151 counter-screen. shares compounds with GPR151 ag. GPR119 PathHunter beta-arrestin cells, luminescence, 90 min; 0 = compound-well median, 100 = enzyme-acceptor control. activation, % at 11.2 µM. 0.3% of 6,700 active. AID 1508611;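 active = mean percent activation in the counterscreen above 29.09%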;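 also: counterscreen on off-target GPR119 to flag nonselective hits from the GPR151 activator screen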
Starred values were filed as active, the others as inactive.

Results for CCc1ccc(NC(=O)CSc2nc3ccccc3c(=O)n2CCC(=O)N2CCN(c3ccccc3)CC2)cc1 ?
GPR151 ag: -0.3; FBW7 activator: 0.0; TEAD-YAP inh: 2.4; MITF primary: -14.6

What do the screens show for `N#CCCNc1ncc(-c2ccc(OC(F)(F)F)cc2)cn1`?
GPR151 ag: -0.1; FBW7 activator: 0.2; TEAD-YAP inh: -15.7; MITF primary: -2.2

Results for CCCCC(=O)Nc1nnc(SCC(=O)Nc2cccc(C)c2C)s1 ?
GPR151 ag: 2.3; FBW7 activator: 0.8; TEAD-YAP inh: 7.9; MITF primary: 18.8

Results for OC1CCC(Nc2nccc(NCc3ccccc3)n2)CC1 (configuration not stated) ?
GPR151 ag: -0.8; FBW7 activator: -0.2; TEAD-YAP inh: 10.8; MITF primary: 6.5

How did COCCN1C(=S)NC2CC1(C)Oc1ccccc12 (configuration not stated) do in these assays?
GPR151 ag: 6.1*; FBW7 activator: 0.0; TEAD-YAP inh: -6.7; MITF primary: -10.4; GPR151 confirm: -0.3; GPR119 counter: -9.8

How did Cc1ccccc1OCC(=O)Nc1ccc(Cl)c(-c2nc3ccccc3s2)c1 do in these assays?
GPR151 ag: 6.4*; FBW7 activator: -0.1; TEAD-YAP inh: -2.6; MITF primary: -7.1; GPR151 confirm: 0.6; GPR119 counter: 19.9

Results for COc1cc(-c2cn[nH]c2)cc2c(=O)[nH]c(Cc3cccc(NC(=O)C(C)C)c3)nc12 ?
GPR151 ag: 0.1; FBW7 activator: 0.9; TEAD-YAP inh: -5.3; MITF primary: 10.4

Results for COC(=O)c1cccn2cc(-c3ccc(F)cc3)nc12 ?
GPR151 ag: 4.9*; FBW7 activator: -0.1; TEAD-YAP inh: -9.7; MITF primary: 1.0; GPR151 confirm: -1.1; GPR119 counter: -5.8

What do the screens show for `Cc1ccccc1CNC(=O)C(=O)NCCCOC(C)C`?
GPR151 ag: 1.8; FBW7 activator: -0.1; TEAD-YAP inh: 6.2; MITF primary: 3.1

Results for O=C(COc1ccc(Cl)cc1)Nc1ccc(NC(=O)c2ccco2)cc1 ?
GPR151 ag: 1.2; FBW7 activator: 0.3; TEAD-YAP inh: -4.2; MITF primary: 2.4

How did c1ccc(Cn2cc(-c3ccc(Nc4nccc(-c5cncc(N6CCOCC6)c5)n4)cc3)cn2)cc1 do in these assays?
GPR151 ag: 6.8*; FBW7 activator: 0.0; TEAD-YAP inh: 31.1; MITF primary: 2.2; GPR151 confirm: 1.1; GPR119 counter: 23.9

Results for CCN1CNC(=S)N(c2ccc(F)c(Cl)c2)C1 ?
GPR151 ag: 6.0*; FBW7 activator: 0.0; TEAD-YAP inh: 0.6; MITF primary: 6.8; GPR151 confirm: 0.5; GPR119 counter: -7.1

Results for CC(C)n1cnc2c(NCc3nc4ccccc4[nH]3)nc(-c3csc4ccccc34)nc21 ?
GPR151 ag: -1.2; FBW7 activator: 0.6; TEAD-YAP inh: 15.9; MITF primary: 12.6

Results for COc1ccc(N2C(=O)c3ccc(NC(C)=O)cc3C2=O)cc1 ?
GPR151 ag: 1.2; FBW7 activator: 0.1; TEAD-YAP inh: 4.6; MITF primary: 4.9

How did COC(CNC(=O)C(=O)NCC1OCCN1S(=O)(=O)c1cccs1)OC (configuration not stated) do in these assays?
GPR151 ag: -1.9; FBW7 activator: 0.6; TEAD-YAP inh: -7.5; MITF primary: 7.2

Results for CCOc1cc(/C=C/c2[nH]c(=O)[nH]c(=O)c2[N+](=O)[O-])ccc1O ?
GPR151 ag: 6.5*; FBW7 activator: -0.4; TEAD-YAP inh: 1.4; MITF primary: 2.9; GPR151 confirm: -0.3; GPR119 counter: -5.5

How did CC(C)(C)C(=O)N(CCCCN1C(=O)c2ccccc2C1=O)c1ccc(Cl)cc1 do in these assays?
GPR151 ag: 0.7; FBW7 activator: 0.0; TEAD-YAP inh: 2.4; MITF primary: -4.3

How did CCN(CC)S(=O)(=O)c1ccc(N/N=C/c2ccc(O)cc2)nc1 do in these assays?
GPR151 ag: 5.7*; FBW7 activator: 0.0; TEAD-YAP inh: 1.8; MITF primary: 22.3; GPR151 confirm: 0.5; GPR119 counter: 3.4

How did O=C(COc1coc(CN2CCc3ccccc3C2)cc1=O)NCc1ccccc1 do in these assays?
GPR151 ag: -0.3; FBW7 activator: 0.1; TEAD-YAP inh: -5.1; MITF primary: -11.5

Results for Cc1ccc(CNCc2ccco2)cc1 ?
GPR151 ag: 7.0*; FBW7 activator: -0.4; TEAD-YAP inh: -0.1; MITF primary: 23.7; GPR151 confirm: 0.9; GPR119 counter: 8.2
